# From PubChem BioAssay (EPA / NIEHS)
# Inconclusive results are not listed. Activity calls are given as the source filed them. Rule for the calls, unless noted: active = hit-call score of the fitted dose curve at least 0.9, where 1 is the maximum; inactive = score below 0.9.
# Tests used:
# [1] = biological target: Paired box protein Pax-6 (Homo sapiens) (UniProt P26367); test: ATG_Pax6_CIS: Attagene CIS-FACTORIAL HepG2 Assay for human Paired Box 6 (PAX6) (AID 2282956); details: HepG2 CIS-FACTORIAL PAX6 reporter transcription, RNA readout; actives raise or lower the signal
# Chain of Paired box protein Pax-6 (Homo sapiens) (P26367 whole entry, looked up): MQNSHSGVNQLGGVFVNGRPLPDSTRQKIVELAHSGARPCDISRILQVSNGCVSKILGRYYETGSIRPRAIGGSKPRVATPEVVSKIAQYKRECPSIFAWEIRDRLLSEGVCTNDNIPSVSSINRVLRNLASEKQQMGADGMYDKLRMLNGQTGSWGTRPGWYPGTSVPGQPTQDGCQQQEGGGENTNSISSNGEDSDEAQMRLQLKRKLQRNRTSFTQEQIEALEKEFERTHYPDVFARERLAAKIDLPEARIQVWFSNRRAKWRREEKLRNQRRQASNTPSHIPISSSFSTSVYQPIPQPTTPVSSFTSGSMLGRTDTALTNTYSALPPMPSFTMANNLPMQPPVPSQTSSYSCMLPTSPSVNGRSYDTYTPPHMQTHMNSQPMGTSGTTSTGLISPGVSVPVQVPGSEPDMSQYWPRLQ
# In short: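 Multiplexed cis-reporter HepG2 system; 24 h treatment; reporter mRNA read by RT-PCR/CE fluorescence; bidirectional fit vs DMSO.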
# [2] = ATG_PXRE_CIS: Attagene CIS-FACTORIAL HepG2 Assay for human Pregnane X Receptor Element (PXRE) (AID 2282957); details: HepG2 Attagene CIS-FACTORIAL PXRE reporter, mRNA; actives raise or lower the signal
# In short: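 Transfect HepG2 with MRTUs (cis promoter elements); dose chemical, incubate 24 h; isolate RNA, RT with oligo(dT), PCR, 6-FAM label, HpaI cut, CE. Gain/loss fit vs DMSO.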
# [3] = ATG_PPRE_CIS: Attagene CIS-FACTORIAL HepG2 Assay for human Peroxisome Proliferator-activated Response Element (PPRE) (AID 2282958); details: HepG2 PPRE cis-element reporter, Attagene transcription factor profiling; actives raise or lower the signal
# In short: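 HepG2 cells transiently transfected with multiplexed cis-element reporter units measure endogenous transcription factor activity. After 24 h compound exposure, reporter mRNA is quantified by RT-PCR, 6-FAM labeling, HpaI digestion and capillary electrophoresis; bidirectional fits are made against DMSO baseline.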
# [4] = ATG_RORE_CIS: Attagene CIS-FACTORIAL HepG2 Assay for human RAR-related Orphan Receptor Element (RORE) (AID 2282959); details: HepG2 Attagene cis-factorial RORE reporter, mRNA; actives raise or lower the signal
# In short: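 HepG2 cells transiently transfected with multiple cis-element reporter transcription units, exposed to chemical for 24 h. Reporter mRNA quantified by RT-PCR, 6-FAM primer-extension labeling, HpaI digestion and capillary electrophoresis; bidirectional fit versus DMSO baseline.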
# [5] = ATG_Sox_CIS: Attagene CIS-FACTORIAL HepG2 Assay for human SRY-box transcription factor (SOX) (AID 2282960); details: HepG2 Attagene cis-factorial SOX reporter, mRNA; actives raise or lower the signal
# In short: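 HepG2 cells transiently transfected with cis-element-driven multiple reporter transcription units, dosed 24 h; reporter mRNA measured by RT-PCR, FAM labelling, HpaI digestion and capillary electrophoresis. Bidirectional fit versus DMSO baseline.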
# [6] = ATG_SREBP_CIS: Attagene CIS-FACTORIAL HepG2 Assay for human Sterol Regulatory Element Binding (SREBP) (AID 2282962); details: HepG2 Attagene cis-factorial SREBP reporter, mRNA; actives raise or lower the signal
# In short: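 mRNA induction of transfected cis-promoter reporters in HepG2 cells, 24 h post-dose. Detection: RT-PCR with 6-FAM-labelled products, HpaI digest, capillary electrophoresis. DMSO served as negative control and baseline.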
# [7] = biological target: Signal transducer and activator of transcription 3 (Homo sapiens) (UniProt P40763); test: ATG_STAT3_CIS: Attagene CIS-FACTORIAL HepG2 Assay for human Signal Transducer and Activator of Transcription 3 (STAT3) (AID 2282963); details: HepG2, Attagene cis-factorial STAT3 reporter transcription; actives raise or lower the signal
# Chain of Signal transducer and activator of transcription 3 (Homo sapiens) (P40763 whole entry, looked up): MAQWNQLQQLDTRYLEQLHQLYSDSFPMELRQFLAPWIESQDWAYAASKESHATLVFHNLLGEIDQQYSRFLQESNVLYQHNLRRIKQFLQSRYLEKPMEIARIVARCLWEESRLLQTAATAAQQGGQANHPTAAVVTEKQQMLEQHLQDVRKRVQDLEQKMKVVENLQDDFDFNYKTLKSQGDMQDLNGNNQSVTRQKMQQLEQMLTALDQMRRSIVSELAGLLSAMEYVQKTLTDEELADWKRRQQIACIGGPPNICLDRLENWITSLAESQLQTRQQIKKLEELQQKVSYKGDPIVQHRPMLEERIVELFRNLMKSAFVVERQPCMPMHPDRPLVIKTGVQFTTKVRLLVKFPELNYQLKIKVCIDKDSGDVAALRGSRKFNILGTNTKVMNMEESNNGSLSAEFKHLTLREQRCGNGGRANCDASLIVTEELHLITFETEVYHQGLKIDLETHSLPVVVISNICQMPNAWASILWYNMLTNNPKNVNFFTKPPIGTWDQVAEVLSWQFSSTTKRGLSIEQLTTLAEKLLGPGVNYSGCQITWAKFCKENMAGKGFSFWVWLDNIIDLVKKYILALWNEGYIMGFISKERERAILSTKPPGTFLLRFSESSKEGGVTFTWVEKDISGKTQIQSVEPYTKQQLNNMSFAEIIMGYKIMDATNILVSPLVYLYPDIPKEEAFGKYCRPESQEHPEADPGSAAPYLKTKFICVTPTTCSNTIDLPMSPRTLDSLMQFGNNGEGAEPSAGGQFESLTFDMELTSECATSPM
# In short: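 Values derive from bidirectional fits relative to DMSO of reporter mRNA levels, measured by RT-PCR with capillary electrophoresis, in HepG2 cells carrying transiently transfected cis-regulated reporter units and exposed 24 h.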
# [8] = ATG_TA_CIS: Attagene CIS-FACTORIAL HepG2 Assay for human TA Basal Promoter (AID 2282964); details: HepG2 Attagene CIS-factorial TA basal promoter reporter; actives raise or lower the signal
# In short: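 Background-control readout: TA basal promoter reporter mRNA, fitted in both directions relative to DMSO. Measured by RT-PCR and capillary electrophoresis 24 hours after treating HepG2 human liver cells transiently carrying multiplexed cis-regulated reporter constructs.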
# [9] = ATG_TCF_b_cat_CIS: Attagene CIS-FACTORIAL HepG2 Assay for human T-Cell-Factor with beta-catenin (TCF/b-cat) (AID 2282965); details: HepG2 TCF/beta-catenin cis-reporter transcription, actives raise or lower the signal
# In short: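 HepG2, transient MRTU transfection, cis-element-driven reporters (endogenous TFs). 24 h compound exposure. Readout: reporter mRNA by RT-PCR + 6-FAM primer extension, HpaI digest, capillary electrophoresis. Gain/loss fit vs DMSO baseline.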
# [10] = ATG_TAL_CIS: Attagene CIS-FACTORIAL HepG2 Assay for human TAL Basal Promoter (AID 2282966); details: HepG2 Attagene cis-factorial TAL promoter reporter; actives raise or lower the signal;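 note: background control endpoint measuring basal TAL promoter reporter mRNA not a specific factor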
# In short: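 Fluorescence of labelled reporter cDNA fragments, resolved by capillary electrophoresis, gave the readout. Human HepG2 liver cells carried transiently transfected cis-element reporter units and were treated for 24 hours; activity was fitted bidirectionally against DMSO.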
# [11] = ATG_TGFb_CIS: Attagene CIS-FACTORIAL HepG2 Assay for human Transforming Growth Factor (TGF) (AID 2282967); details: HepG2 Attagene CIS TGFb reporter, mRNA transcription; actives raise or lower the signal
# In short: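 Endogenous TGFB1-linked transcription factor activity read as reporter mRNA via RT-PCR and capillary electrophoresis, 24 h after dosing transiently transfected HepG2 cells. Gain or loss of signal fitted relative to DMSO.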
# [12] = ATG_VDRE_CIS: Attagene CIS-FACTORIAL HepG2 Assay for human Vitamin D Receptor Element (VDRE) (AID 2282968); details: HepG2 VDRE cis-reporter transcription, actives raise or lower the signal
# In short: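 Cell-based multiplexed reporter format in human liver HepG2 cells, 24 h post-dose. Fluorescence from capillary electrophoresis of reporter cDNA gives the signal, with DMSO as negative control and baseline.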
# [13] = biological target: Nuclear receptor subfamily 1 group I member 3 (Homo sapiens) (UniProt Q14994); test: ATG_CAR_TRANS: Attagene TRANS-FACTORIAL HepG2 Assay for human Constitutive Androstane Receptor (CAR) (AID 2282969; active = hit-call score of the fitted dose curve at least 0.9, where 1 is the maximum;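 note: activators raise reporter mRNA above DMSO so AC50 marks induction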); details: HepG2 Attagene TRANS-FACTORIAL CAR reporter
# Chain of Nuclear receptor subfamily 1 group I member 3 (Homo sapiens) (Q14994 whole entry, looked up, the tested form may be a part): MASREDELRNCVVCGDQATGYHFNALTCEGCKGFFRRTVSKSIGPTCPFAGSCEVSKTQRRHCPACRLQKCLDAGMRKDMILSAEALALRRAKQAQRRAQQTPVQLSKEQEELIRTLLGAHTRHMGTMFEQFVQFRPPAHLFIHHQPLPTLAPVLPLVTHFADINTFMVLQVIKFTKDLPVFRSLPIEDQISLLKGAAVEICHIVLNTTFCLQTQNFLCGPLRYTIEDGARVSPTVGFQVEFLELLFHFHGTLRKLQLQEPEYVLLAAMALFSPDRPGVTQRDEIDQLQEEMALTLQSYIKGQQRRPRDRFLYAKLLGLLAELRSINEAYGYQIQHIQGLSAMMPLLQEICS
# In short: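 HepG2 cells transiently transfected with GAL4-UAS reporter units; TRANS format reads activity of exogenous chimeric NR-Gal4 protein. After 24 h dosing, reporter mRNA quantified by RT-PCR, 6-FAM labelling and capillary electrophoresis; gain of signal fitted against DMSO.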
# [14] = biological target: Estrogen receptor (Homo sapiens) (UniProt P03372); test: ATG_ERa_TRANS: Attagene TRANS-FACTORIAL HepG2 Assay for human Estrogen Receptor alpha (ERa) (AID 2282970; active = hit-call score of the fitted dose curve at least 0.9, where 1 is the maximum); details: HepG2 Attagene TRANS ERa GAL4 reporter, mRNA
# Chain of Estrogen receptor (Homo sapiens) (P03372 whole entry, looked up, the tested form may be a part): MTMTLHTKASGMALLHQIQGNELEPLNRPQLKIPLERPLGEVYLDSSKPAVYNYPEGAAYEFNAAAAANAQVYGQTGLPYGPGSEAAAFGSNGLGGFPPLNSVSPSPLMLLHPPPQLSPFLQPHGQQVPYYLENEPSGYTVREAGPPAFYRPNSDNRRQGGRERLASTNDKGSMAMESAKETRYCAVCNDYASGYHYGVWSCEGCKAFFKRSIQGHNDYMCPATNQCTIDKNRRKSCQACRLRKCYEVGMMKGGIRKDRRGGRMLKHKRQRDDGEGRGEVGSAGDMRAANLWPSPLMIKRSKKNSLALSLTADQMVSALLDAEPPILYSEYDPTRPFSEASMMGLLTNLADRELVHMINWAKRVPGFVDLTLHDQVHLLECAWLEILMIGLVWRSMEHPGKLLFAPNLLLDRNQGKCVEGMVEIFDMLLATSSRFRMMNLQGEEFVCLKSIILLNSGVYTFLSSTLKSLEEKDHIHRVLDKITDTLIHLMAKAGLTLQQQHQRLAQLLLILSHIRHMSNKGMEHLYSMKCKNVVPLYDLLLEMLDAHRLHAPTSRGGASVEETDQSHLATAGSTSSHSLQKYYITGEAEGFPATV
# In short: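 Human liver HepG2, transient transfection of multiple GAL4-UAS reporter units; TRANS format (exogenous NR-Gal4 chimera). 24 h dosing. Readout: reporter mRNA, RT-PCR, 6-FAM primer extension, HpaI digest, capillary electrophoresis. Positive direction vs DMSO.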
# [15] = ATG_M_19_TRANS: Attagene TRANS-FACTORIAL HepG2 Assay for M19 Transcription Factor (Internal Marker) (AID 2282974; active = hit-call score of the fitted dose curve at least 0.9, where 1 is the maximum); details: HepG2 Attagene TRANS-FACTORIAL M19 internal marker reporter
# In short: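 HepG2 cells transiently transfected with multiple GAL4-UAS reporter transcription units were exposed to chemicals for 24 h. Reporter mRNA was read by RT-PCR, 6-FAM primer extension, HpaI digestion and capillary electrophoresis; gain of signal fitted relative to DMSO.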
# [16] = biological target: Transcription factor Sp1 (Homo sapiens) (UniProt P08047); test: ATG_Sp1_CIS: Attagene CIS-FACTORIAL HepG2 Assay for human Specificity Protein 1 (Sp1) (AID 2282961); details: HepG2 Sp1 cis-reporter transcription, actives raise or lower the signal
# Chain of Transcription factor Sp1 (Homo sapiens) (P08047 whole entry, looked up): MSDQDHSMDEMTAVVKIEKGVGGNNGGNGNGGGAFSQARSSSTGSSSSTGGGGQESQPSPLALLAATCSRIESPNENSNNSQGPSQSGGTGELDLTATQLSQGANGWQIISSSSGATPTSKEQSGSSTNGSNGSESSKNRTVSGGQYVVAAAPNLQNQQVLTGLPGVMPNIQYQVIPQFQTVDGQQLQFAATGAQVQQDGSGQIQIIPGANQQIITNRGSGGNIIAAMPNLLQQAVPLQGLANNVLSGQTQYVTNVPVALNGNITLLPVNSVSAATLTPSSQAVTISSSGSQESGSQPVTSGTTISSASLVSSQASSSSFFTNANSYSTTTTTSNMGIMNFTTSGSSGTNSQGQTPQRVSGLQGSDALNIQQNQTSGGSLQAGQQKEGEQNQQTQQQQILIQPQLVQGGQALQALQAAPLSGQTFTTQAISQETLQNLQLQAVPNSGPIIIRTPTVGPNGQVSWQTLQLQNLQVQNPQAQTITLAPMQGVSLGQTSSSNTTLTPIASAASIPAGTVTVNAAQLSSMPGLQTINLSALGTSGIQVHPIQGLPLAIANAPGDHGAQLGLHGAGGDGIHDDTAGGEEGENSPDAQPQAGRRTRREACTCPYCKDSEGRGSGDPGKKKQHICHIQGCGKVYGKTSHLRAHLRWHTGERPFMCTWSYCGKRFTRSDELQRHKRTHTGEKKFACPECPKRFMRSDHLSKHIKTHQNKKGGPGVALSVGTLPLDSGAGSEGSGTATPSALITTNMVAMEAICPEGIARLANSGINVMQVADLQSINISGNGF
# In short: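 HepG2 cells transiently transfected with multiple reporter transcription units driven by cis-regulatory elements; Sp1-responsive reporter mRNA measured 24 h after dosing by RT-PCR and capillary electrophoresis fluorescence, fitted bidirectionally against DMSO baseline.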
# [17] = biological target: Steroid hormone receptor ERR1 (Homo sapiens) (UniProt P11474); test: ATG_ERRa_TRANS: Attagene TRANS-FACTORIAL HepG2 Assay for human Estrogen-Related Receptor alpha (ERRa) (AID 2282971; active = hit-call score of the fitted dose curve at least 0.9, where 1 is the maximum); details: HepG2 Attagene TRANS reporter, ERRa transactivation
# Chain of Steroid hormone receptor ERR1 (Homo sapiens) (P11474 whole entry, looked up, the tested form may be a part): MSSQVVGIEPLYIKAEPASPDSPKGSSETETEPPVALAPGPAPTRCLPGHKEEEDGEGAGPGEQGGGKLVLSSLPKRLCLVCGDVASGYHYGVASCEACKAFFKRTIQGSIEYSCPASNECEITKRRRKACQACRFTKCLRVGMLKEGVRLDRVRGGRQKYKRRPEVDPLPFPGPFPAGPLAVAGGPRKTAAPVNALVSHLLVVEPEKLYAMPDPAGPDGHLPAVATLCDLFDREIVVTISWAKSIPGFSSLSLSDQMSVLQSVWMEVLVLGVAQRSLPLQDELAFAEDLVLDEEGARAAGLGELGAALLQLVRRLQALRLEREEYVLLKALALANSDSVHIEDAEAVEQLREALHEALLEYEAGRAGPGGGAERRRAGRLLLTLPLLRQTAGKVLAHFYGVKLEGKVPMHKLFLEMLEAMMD
# In short: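 Reporter transcript induction was quantified by RT-PCR and capillary electrophoresis of FAM-labelled, HpaI-cut products after 24 h treatment of HepG2 cells carrying transiently transfected GAL4-UAS reporter units and an exogenous ERRa-Gal4 fusion; activity scored as increase over DMSO.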
# [18] = biological target: X-box-binding protein 1 (Homo sapiens) (UniProt P17861); test: ATG_Xbp1_CIS: Attagene CIS-FACTORIAL HepG2 Assay for human X-box Binding Protein 1 (XBP1) (AID 2282972); details: HepG2 XBP1 cis-element reporter, Attagene multiplex; actives raise or lower the signal
# Chain of X-box-binding protein 1 (Homo sapiens) (P17861 whole entry, looked up, the tested form may be a part): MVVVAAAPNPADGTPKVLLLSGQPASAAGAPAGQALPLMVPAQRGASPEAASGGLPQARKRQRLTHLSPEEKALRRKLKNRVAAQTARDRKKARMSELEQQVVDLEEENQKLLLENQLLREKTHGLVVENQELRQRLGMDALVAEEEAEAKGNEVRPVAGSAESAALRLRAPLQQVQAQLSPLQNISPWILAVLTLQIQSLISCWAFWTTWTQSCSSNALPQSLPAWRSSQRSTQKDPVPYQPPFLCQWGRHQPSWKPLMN
# In short: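 Fluorescence-labelled cDNA fragments from reporter transcripts, separated by capillary electrophoresis, give the signal. Source: HepG2 cells transfected with promoter-driven reporter units, harvested 24 h post-dose. DMSO served as reference for bidirectional curve fitting.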
# [19] = ATG_GAL4_TRANS: Attagene TRANS-FACTORIAL HepG2 Assay for GAL4 (Internal Marker) (AID 2282976; active = hit-call score of the fitted dose curve at least 0.9, where 1 is the maximum); details: HepG2 Attagene TRANS GAL4 internal marker reporter
# In short: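 First, HepG2 cells were transfected with reporter units under GAL4-UAS control. Next, they were treated with chemical for 24 h. Finally, RNA was reverse-transcribed, PCR-amplified, FAM-labelled and resolved by capillary electrophoresis, with induction scored against DMSO.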
smiles,measurement,setting,value
ClC1=C(Cl)[C@]2(Cl)[C@H]3[C@H]([C@@H]4C=C[C@H]3C4)[C@@]1(Cl)C2(Cl)Cl,outcome,[1],inactive
same,AC50,[2],2.06 µM (active)
same,outcome,[3],inactive
same,AC50,[4],25.2 µM (active)
same,outcome,[5],inactive
same,outcome,[6],inactive
same,outcome,[7],inactive
same,outcome,[8],inactive
same,outcome,[9],inactive
same,outcome,[10],inactive
same,outcome,[11],inactive
same,AC50,[12],11.7 µM (active)
same,outcome,[13],inactive
same,AC50,[14],11.5 µM (active)
same,outcome,[15],inactive
O=[N+]([O-])c1ccc(Oc2ccc(Cl)cc2Cl)cc1,AC50,[1],31.9 µM (active)
same,AC50,[2],25.8 µM (active)
same,outcome,[3],inactive
same,AC50,[4],27.5 µM (active)
same,outcome,[5],inactive
same,outcome,[16],inactive
same,outcome,[6],inactive
same,outcome,[7],inactive
same,AC50,[8],39.7 µM (active)
same,outcome,[9],inactive
same,outcome,[10],inactive
same,AC50,[11],100 µM (active)
same,AC50,[12],27.3 µM (active)
same,outcome,[13],inactive
same,outcome,[17],inactive
same,outcome,[18],inactive
same,outcome,[15],inactive
same,outcome,[19],inactive
COc1cc(C=O)cc2c1[C@H](COC(N)=O)[C@]1(OC(C)=O)ON2C[C@H]2[C@@H]1N2C(C)=O,outcome,[1],inactive
same,AC50,[2],8.47 µM (active)
same,outcome,[3],inactive
same,outcome,[4],inactive
same,outcome,[5],inactive
same,outcome,[6],inactive
same,AC50,[7],33.4 µM (active)
same,AC50,[8],0.0965 µM (active)
same,AC50,[9],0.157 µM (active)
same,AC50,[10],57.3 µM (active)
same,AC50,[11],60.4 µM (active)
same,AC50,[12],0.146 µM (active)
same,outcome,[14],inactive
same,outcome,[17],inactive
same,outcome,[19],inactive
c1ccc2c(c1)-c1cccc3cccc-2c13,outcome,[1],inactive
same,AC50,[2],26 µM (active)
same,outcome,[3],inactive
same,outcome,[4],inactive
same,outcome,[5],inactive
same,outcome,[6],inactive
same,outcome,[7],inactive
same,outcome,[8],inactive
same,outcome,[9],inactive
same,outcome,[10],inactive
same,outcome,[11],inactive
same,outcome,[12],inactive
same,outcome,[13],inactive
same,outcome,[19],inactive
